Test results as given in ChEMBL document CHEMBL1157539, “Thousands of chemical starting points for antimalarial lead identification” (Nature, 2010).
Values joined by “and” are separate entries in the source; they are usually repeats but may differ in a detail not shown here. Equal entries are not always repeated.

Assays:
Type in all cases: functional
Plasmodium falciparum [1] = assay: GSK_TCMDC: Inhibition of Plasmodium falciparum 3D7 in whole red blood cells, using parasite LDH activity as an index of growth. Test compounds present at 2uM
Plasmodium falciparum [2] = assay: GSK_TCMDC: Inhibition of Plasmodium falciparum Dd2 in whole red blood cells, using parasite LDH activity as an index of growth. Test compounds present at 2uM
HepG2 = assay: GSK_TCMDC: Percent inhibition of human HepG2 cell line. Test compounds present at 10uM.

Row | SMILES | Inhibition (Plasmodium falciparum [1]) | Inhibition (Plasmodium falciparum [2]) | Inhibition (HepG2)
1 | O=C(/C=C/c1ccc(Cl)c(Cl)c1)NC1CCC(N2CCC(c3c[nH]c4ccc(O)cc34)CC2)CC1 (stereo unspecified) | 97% | 16% | 10%
2 | CS(=O)(=O)Nc1ccc2[nH]cc(C3CCN(CC4CCC(NC(=O)/C=C/c5ccccc5Cl)CC4)CC3)c2c1 (stereo unspecified) | 96% | 7% | 12%
3 | O=C(Nc1ccc(Cl)c(Cl)c1)N1CCC(CN2CCC(c3c[nH]c4ccccc34)CC2)CC1 | 100% | 69% | 46%
4 | Cc1[nH]c2ccc(O)cc2c1C1CCN(CC2CCC(NC(=O)/C=C/c3ccc(Cl)c(Cl)c3)CC2)CC1 (stereo unspecified) | 100% | 95% | 19%
5 | COc1cc(C(=O)NC2CCC(CN3CCC(c4c[nH]c5ccccc45)CC3)CC2)cc(Cl)n1 (stereo unspecified) | 99% | 45% | 33%
6 | O=C(NC1CCN(CCc2c[nH]c3ccc(F)cc23)CC1)c1ncc(-c2ccccc2)[nH]1.O=C(O)C(F)(F)F | 100% | 69% | 0%
7 | N#Cc1c(Cl)cccc1Oc1ccc(S(=O)(=O)NC2CCC(CN3CCC(c4c[nH]c5ccccc45)CC3)CC2)cc1 (stereo unspecified) | 85% and 100% | 36% and 16% | 31% and 29%
8 | CC[C@H]1CN2CC[C@@H]1C[C@H]2[C@H](O)c1cc(N2CCC(CO)CC2)nc2ccc(OC)cc12 | 99% | 99% | 4%
9 | COc1ccc2[nH]cc(C3CCN(Cc4ccc(NC(=O)c5ccc(-c6ccccc6)cc5)cc4)CC3)c2c1 | 100% | 72% | 24%
10 | CCOC(=O)c1c(CN2CCN(C)CC2)n(Cc2ccccc2)c2cc(Br)c(O)cc12 | 100% | 46% | 11%
11 | CN(C)c1cccc(NC(=O)NC2N=C(c3ccccc3)c3ccccc3N(CC(=O)N(C)c3ccccc3)C2=O)c1 (stereo unspecified) | 99% | 80% | 1%
12 | CCOC(=O)c1c(C)n(C2CCCCC2)c2cc(Br)c(O)cc12 | 98% | 71% | 1%
13 | CCCC(=O)c1c(O)c2ccccc2oc1=O | 93% | 1% | 11%
14 | COc1ccc(-c2ccccc2)cc1NC(=S)NC1CCC(CN2CCC(c3c[nH]c4ccccc34)CC2)CC1 (stereo unspecified) | 100% | 98% and 95% | 27% and 51%
15 | Br.CCOC(=O)c1ccc(CC(C)NCC(O)c2cccc(C(F)(F)F)c2)cc1 (stereo unspecified) | 100% | 98% | 5%
16 | C[C@H](Cc1ccc(OCCCCCCOc2ccccc2)cc1)NC[C@H](O)c1cccc(Cl)c1.Cl | 93% | 99% | 21%
17 | CC(C)c1ccc(C=CC(=O)NC2CCC(CN3CCC(c4c[nH]c5ccccc45)CC3)CC2)cc1 (stereo unspecified) | 100% | 85% | 50%
18 | O=C(/C=C/c1ccc(Cl)c(Cl)c1)NCC1CCC(CN2CCC(c3c[nH]c4ccccc34)CC2)CC1 (stereo unspecified) | 100% | 93% | 54%
19 | CCCN(CC(=O)NCCc1ccccc1)c1ccc(C#N)c2ccccc12.O=C(O)C(F)(F)F | 92% | 39% | 8%
20 | O=C(C=Cc1ccc(Br)cc1)NC1CCC(CN2CCC(c3c[nH]c4ccccc34)CC2)CC1 (stereo unspecified) | 100% | 98% | 71%
21 | Br.CNCCc1c(O)ccc2ccccc12 | 94% | 0% | 6%
22 | S=C(Nc1ccc2c(c1)OCCO2)NC1CCC(CN2CCC(c3c[nH]c4ccccc34)CC2)CC1 (stereo unspecified) | 96% and 92% | 1% and 7% | 31% and 32%
23 | CC[C@H]1CN2CC[C@H]1C[C@H]2C(O)c1cc(OC)nc2ccccc12 (stereo partly specified) | 100% | 98% | 0%
24 | CC1(CCCCN2CC=C(c3c[nH]c4ccccc34)CC2)C(=O)Nc2ccccc21 (stereo unspecified) | 94% | 90% | 3%
25 | CN1C(=O)[C@H](NC(=O)[C@@H](Cc2ccccc2)NC(=S)Nc2ccccc2)N=C(c2ccccc2)c2ccccc21 | 86% | 23% | 0%
26 | CCCc1cc(O)c2c3c(c(=O)oc2c1)CN(C)CC3 | 98% | 50% | 12%
27 | C=CCOc1ccccc1CNCC(O)c1cccc(C(F)(F)F)c1 (stereo unspecified) | 99% | 98% | 10%
